Among the test systems are HCT-15 colon; HT29 colon; SNB-75 CNS; SNB-19 CNS; U251 CNS; PC-3 prostate; SK-MEL-5 melanoma; UACC-62 melanoma; LOX IMVI melanoma; SK-MEL-28 melanoma; SK-MEL-2 melanoma; EKVX NSCLC; SN12C renal; UO-31 renal; TK-10 renal; ACHN renal; CAKI-1 renal; A498 renal; CCRF-CEM leukemia; MOLT-4 leukemia.
Common to all, as to experiment: NCI-60 one-dose screen, 48 h (100 = growth as untreated, 0 = no growth, -100 = all killed)
Common to all, as to conditions: 10 µM unless noted

Consider 7 molecules from PubChem BioAssay (NCI).

Structures are written as SMILES. About 83,000 compounds went through this panel and 20% of them were active in at least one assay; those are over-represented in the sample as a whole.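 Testing used 96-well plates and a 48-hour single-concentration exposure. Example: -40 means 40% of the starting cells died.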 Values without a mark were called inactive. Activity calls are given as the source filed them. How the source made its calls: active means growth percent below 10; inactive means the rest.

Regarding `Cc1cc2c([nH]1)CSc1cc(S(=O)(=O)c3ccccc3)c(=O)[nH]c1-2`, the growth is 17.7% [100 µM] in the test on HCT-15 colon; 10.5% [100 µM] in the test on HT29 colon; 20% [100 µM] with SNB-75 CNS; 37.4% [100 µM] with SNB-19 CNS; 15.5% [100 µM] with U251 CNS; 23% [100 µM] in the test with PC-3 prostate. Besides, the growth in the test on SK-MEL-5 melanoma was -36.7% [100 µM] (active); in the test with UACC-62 melanoma it was 19.1% [100 µM]; in the test on LOX IMVI melanoma, 12.1% [100 µM]; with SK-MEL-28 melanoma, 17.9% [100 µM]; with SK-MEL-2 melanoma it was 30.5% [100 µM]; with EKVX NSCLC it was 21.1% [100 µM]. In addition, the growth in the test on SN12C renal was 23.8% [100 µM]; in the test with UO-31 renal, 35.4% [100 µM]; in the test on TK-10 renal, 26.5% [100 µM]; in the test on ACHN renal it was 23.5% [100 µM]; in the test on CAKI-1 renal, 6.96% [100 µM] (active); with A498 renal, 51.7% [100 µM]. For the same molecule, the figures for the growth in the test on CCRF-CEM leukemia and in the test with MOLT-4 leukemia were 19.3% [100 µM] and 32.7% [100 µM], respectively.
With `Nc1c(C(=O)Nc2ccccc2Cl)sc2nc3c(cc12)C(O)CCC3` (stereo not given), the growth in the test on HCT-15 colon is 30.5%; in the test with HT29 colon it was 6.13% (active); with SNB-75 CNS it was 22.9%; in the test on SNB-19 CNS, 41.6%; in the test on U251 CNS it was 29.4%; with PC-3 prostate, 36.8%. The growth with SK-MEL-5 melanoma is 21.4%; in the test on UACC-62 melanoma, 47.9%; in the test on LOX IMVI melanoma, 45.5%; with SK-MEL-28 melanoma it was 79.2%; in the test on SK-MEL-2 melanoma, 36.5%; in the test with EKVX NSCLC, 40.7%. The growth in the test on SN12C renal was 59.7%; in the test on UO-31 renal, 56.9%; with TK-10 renal, 45.8%; in the test with ACHN renal, 57.1%; with CAKI-1 renal it was 49.6%; with A498 renal, 18%. Also, the growth in the test with CCRF-CEM leukemia is 17.7%; with MOLT-4 leukemia, 38.9%.
As to `CC(C)(C)[Si](C)(C)O[C@H]1C(=O)C=CN2CC=C[C@@H]12`, the growth with HCT-15 colon is 104% [100 µM]; with HT29 colon, 106% [100 µM]; with SNB-75 CNS it was 91% [100 µM]; in the test on SNB-19 CNS, 89.1% [100 µM]; with U251 CNS, 98.5% [100 µM]; in the test with PC-3 prostate it was 91.9% [100 µM]. The growth in the test on SK-MEL-5 melanoma is 106% [100 µM]; in the test with UACC-62 melanoma it was 85.3% [100 µM]; in the test on LOX IMVI melanoma, 102% [100 µM]; in the test with SK-MEL-28 melanoma it was 117% [100 µM]; in the test on SK-MEL-2 melanoma, 112% [100 µM]; in the test with EKVX NSCLC, 91.2% [100 µM]. Moreover, the growth was 97.4% [100 µM] in the test on SN12C renal; 80.3% [100 µM] with UO-31 renal; 108% [100 µM] in the test on TK-10 renal; 101% [100 µM] in the test on ACHN renal; 104% [100 µM] in the test with CAKI-1 renal; 97.9% [100 µM] with A498 renal. Besides, the growth with CCRF-CEM leukemia was 106% [100 µM]; with MOLT-4 leukemia it was 118% [100 µM].
As to `COc1cc2c(c(OC)c1OC)CCC(c1cccc(C(=O)Nc3cccc(Br)c3)c1)O2` (stereo not given), the growth in the test with HCT-15 colon was 67%; in the test on HT29 colon, 58.1%; with SNB-75 CNS, 69%; in the test with SNB-19 CNS, 81.6%; in the test on U251 CNS, 71.5%; in the test with PC-3 prostate, 49.1%. Further, the growth with SK-MEL-5 melanoma is 55.6%; in the test with UACC-62 melanoma, 52.8%; in the test on LOX IMVI melanoma it was 74%; with SK-MEL-28 melanoma, 87.9%; in the test with SK-MEL-2 melanoma, 76.8%; in the test on EKVX NSCLC, 50.4%. In addition, the growth in the test with SN12C renal was 55.9%; with UO-31 renal, 54.7%; in the test with TK-10 renal, 78.7%; with ACHN renal it was 84.3%; in the test with CAKI-1 renal, 57.8%; in the test on A498 renal, 28.8%. Moreover, the figures for the growth in the test on CCRF-CEM leukemia and in the test with MOLT-4 leukemia were 69% and 49.4%, respectively.
For the molecule `Cn1cc(-c2nc(-c3c[nH]c4ccncc34)cs2)c2ccccc21`, the growth is -21.6% (active) in the test with HCT-15 colon; 0.469% (active) in the test on HT29 colon; 91% in the test with SNB-75 CNS; 88.4% with SNB-19 CNS; -43.8% (active) in the test with U251 CNS; 61.5% with PC-3 prostate. In addition, the growth in the test with SK-MEL-5 melanoma was 55.2%; with UACC-62 melanoma, 94.6%; in the test with LOX IMVI melanoma, -78% (active); in the test on SK-MEL-28 melanoma it was -79.8% (active); with SK-MEL-2 melanoma, 93.1%; in the test on EKVX NSCLC, 49%. The growth is 77.5% in the test with SN12C renal; 57.9% in the test with UO-31 renal; 88.3% with TK-10 renal; 24.7% in the test on ACHN renal; 19.8% in the test with CAKI-1 renal; 85.3% with A498 renal. Besides, the growth was 0.202% (active) with CCRF-CEM leukemia and 35.7% in the test with MOLT-4 leukemia.
Consider `COC(=O)c1c2c(c(C)[n+]([O-])c1C)C(=O)C(NCc1ccc(Cl)cc1)=CC2=O`, for which the growth is 39.6% with HCT-15 colon; 9.34% (active) in the test with HT29 colon; 131% with SNB-75 CNS; 84.4% with SNB-19 CNS; 57.2% with U251 CNS; 33.5% with PC-3 prostate. Also, the growth with SK-MEL-5 melanoma is 29.9%; in the test on UACC-62 melanoma it was 6.15% (active); in the test on LOX IMVI melanoma, 45.8%; with SK-MEL-28 melanoma, 95.7%; in the test on SK-MEL-2 melanoma it was 83.4%; in the test with EKVX NSCLC, 70.9%. The growth is 38% in the test with SN12C renal; 79% in the test on UO-31 renal; 111% in the test on TK-10 renal; 67.5% with ACHN renal; 76.3% with CAKI-1 renal; 88.2% in the test with A498 renal. The growth was 58% with CCRF-CEM leukemia and 72.8% in the test with MOLT-4 leukemia.
Take `COc1ccc(/C=C2\COc3ccc(O)cc3C2=O)c(OC)c1OC`: the growth with HCT-15 colon is 48.8%; in the test on HT29 colon it was 68.5%; in the test with SNB-75 CNS, 83%; in the test on SNB-19 CNS it was 80.6%; in the test with U251 CNS it was 60.8%; in the test with PC-3 prostate, 77.1%. The growth in the test on SK-MEL-5 melanoma is 89.9%; with UACC-62 melanoma, 78.7%; in the test with LOX IMVI melanoma it was 44.3%; with SK-MEL-28 melanoma it was 99.2%; in the test on SK-MEL-2 melanoma, 102%; in the test on EKVX NSCLC it was 93.9%. The growth with SN12C renal was 66.3%; with UO-31 renal it was 71.5%; with TK-10 renal it was 109%; in the test on ACHN renal it was 80.1%; in the test on CAKI-1 renal, 68.2%; in the test with A498 renal it was 113%. The results for the growth in the test with CCRF-CEM leukemia and with MOLT-4 leukemia were 8.08% (active) and 73.2%, respectively.
